A selection: hits, their analogues and other compounds. The true share with any hit is near 2.9%.
CF NFkB block = inhibitors of cystic fibrosis induced NF-kB | KKLEB NF-kB-GFP reporter, PAF-induced, GFP fluorescence overnight | inhibition, % at 5 µM | 0.86% of 360,000 active | AID 588850;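 active = at least 50% inhibition at 5 µM, scaled per plate between neutral and stimulator controls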;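 note: PAF is a Pseudomonas aeruginosa culture filtrate used as stimulus; plate controls were PAF-stimulated DMSO wells for no effect and unstimulated DMSO wells for full effect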
TRPM1 prom inh = inhibitors of MITF-driven TRPM1 promoter in melanoma cells; 0.83% of 330,000 active; inhibition, % at 12.5 µM; AID 488899; SK-MEL-5 TRPM1 promoter luciferase, 24 h;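 active = mean inhibition across replicates of 60% or more, whatever share of single replicates reaches that level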
Shn3 inh set2 = reduces Shn3 3'UTR luciferase signal in osteoblasts; Clone20 osteoblast Shn3 3'UTR firefly luciferase, 24 h; inhibition, % at 12.5 µM; 0.52% of 360,000 active;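 active = mean inhibition of at least 75% with every replicate also reaching 75%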;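 note: 0% = median of neutral control wells and 100% = pilot-screen positive control compound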
KKLEB tox = CF airway cell cytotoxicity counter-screen. KKLEB CF airway cells viability, ATPlite luminescence, overnight; hits give low values; cells stimulated with P. aeruginosa culture filtrate. activity change (cytotoxicity), % at 5 µM. 0.36% of 360,000 active;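 active = corrected activity change at or below -50% at 5 µM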
Peg3 prom inh-1 = inhibitors of Peg3 promoter. HeLa PEG-Prom luciferase reporter, luminescence, overnight. inhibition, % at 20 µM. 1.7% of 360,000 active. AID 588405;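 active = inhibition of at least 50% at 20 µM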
LMP1 NFkB inh = Epstein-Barr LMP1 NF-kappaB reporter inhibition; LMP1-induced NF-kappaB luciferase reporter cells, luminescence; inhibition, % at 12.5 µM; 0.69% of 350,000 active; AID 504558; in the data active = inhibition above about 41%;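 note: 0% = neutral control wells and 100% = reference inhibitor control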
Peg3 prom inh-2 = Peg3 promoter inhibition confirmation | 84% of 1,300 active | HeLa PEG-Prom luciferase reporter, luminescence, overnight | shares compounds with Peg3 prom inh-1 | inhibition, % at 20 µM;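 active = at 20 µM dose, 40% or more inhibition averaged across four replicates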
CF NFkB conf = confirmation of cystic fibrosis induced NF-kB inhibitors; shares compounds with CF NFkB block; KKLEB CF airway cells, PAF-induced NF-kB-GFP fluorescence, overnight; inhibition, % at 5 µM; 64% of 1,300 active; in the data active = inhibition above about 40%;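 note: stimulus PAF is a Pseudomonas aeruginosa filtrate and not platelet activating factor; plate controls were DMSO wells with stimulus for no effect and unstimulated DMSO wells for full effect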
* marks the source's active call; other numbers are inactive results; ? = inconclusive; . = no result given.

SMILES	CF NFkB block	TRPM1 prom inh	Shn3 inh set2	KKLEB tox	Peg3 prom inh-1	LMP1 NFkB inh	CF NFkB conf	others
Nc1nccc(-c2ccc(-n3cnc4ccccc43)cc2)n1	77*	-38	-4	-9	-127	38	80*
CN(CC(=O)Nc1ccccc1Cl)C(=O)CN1C(=O)NC(c2ccccc2)(c2ccccc2)C1=O	-8	-4	8	16	8	1	.
Cc1cccc(C)c1NC(=O)c1cc(S(=O)(=O)N2CCc3ccccc32)cn1C	5	6	-6	-12	6	1	.
CCC(CO)Oc1cc(NCc2ccccc2C(F)(F)F)c2ncn(C(C)C)c2c1 (centres undefined)	61*	5	27	-17	39	4	11
Cc1cccc2sc(=S)[nH]c12	-10	.	7	-9	12	.	.
COc1ccc(CCNC(=O)c2ccc(NC(=O)CC3SC(N4CCCC4)=NC3=O)cc2)cc1OC (centres undefined)	3	12	-19	5	0	-5	.
O=S(=O)(Nc1nc2ccccc2nc1N1CCN(c2ccccc2F)CC1)c1ccc(Cl)cc1	61*	8	11	-47	49	-4	66*
CCCNC(=O)COC(=O)c1ccccc1C(=O)c1ccc(Cl)c([N+](=O)[O-])c1	101*	87*	10	-31	106*	48*	109*	Peg3 prom inh-2=99*
Cc1cccc(CNc2ncnc3ccc(-c4ccoc4)cc23)c1	70*	1	-6	-3	50*	75*	87*	Peg3 prom inh-2=41*
O=C(c1ccoc1)N1CCN(c2cc(-c3ccccc3)nc3cc(-c4ccccc4)nn23)CC1	1	.	75	4	68*	5	.	Peg3 prom inh-2=70*
CCN(CC)C(=O)CNC(=O)c1nn(-c2ccc(OC)c(Cl)c2)c(=O)c2ccccc12	35	5	10	-17	16	7	.
O=C1Nc2ccc(Br)cc2/C1=N\N=C\C1=C(N2CCOCC2)C(=C/c2ccccc2)/CC1	13	30	-16	8	30	-2	.
O=C(C=Cc1ccccc1O)c1ccccc1O	71*	25	-54	-45	19	-14	13
COc1nc(N)c(C#N)c(-c2ccc(N(C)CCC#N)cc2)c1C#N	59*	10	22	2	58*	4	75*	Peg3 prom inh-2=66*
COc1ccc(-n2ncc3c(N4CCN(Cc5ccccc5)CC4)ncnc32)cc1	66*	-8	-7	6	103*	-1	74*
O=C(Nc1ccccc1N1CCOCC1)c1cc(-c2ccco2)nc2ccccc12	75*	7	18	-13	60*	9	87*
COc1ccc(S(=O)(=O)N2CCC(C(=O)N[C@@H](C)C(=O)NCc3ccco3)CC2)cc1	-7	.	-2	6	-9	6	.
CCc1nc2c(OCC3CCCCC3)cccn2c1N(C)C(=O)c1ccccc1F	25	.	-10	-11	21	.	.
OC(CNCC1CCCO1)Cn1c2ccccc2c2ccccc21 (centres undefined)	15	-11	6	-9	-4	-7	.
CC1(C)CC2CC(C)(CN2S(=O)(=O)c2ccc(C(=O)Nc3ccc(S(=O)(=O)N4CCOCC4)cc3)cc2)C1 (centres undefined)	3	12	79	5	26	-5	.
Cc1ccc(OCC(=O)c2cc(C)n(-c3ccccc3)c2C)c([N+](=O)[O-])n1	22	37	49	3	80*	66*	.	Peg3 prom inh-2=80*
Cc1cc(C)cc(N(CC(=O)N2CCc3ccccc32)S(=O)(=O)c2c(C)noc2C)c1	12	2	-4	-15	-7	-3	.
Cc1nc(CC(=O)NNS(=O)(=O)c2cccc(Cl)c2Cl)cs1	10	4	-38	-20	6	4	.
c1ccc(-c2cc(-c3nc4ccccc4[nH]3)c3ccccc3n2)cc1	56*	4	36	-8	81*	-15	-87	Peg3 prom inh-2=89*
c1ccc(CNc2ncnc3scc(-c4cccs4)c23)nc1	52*	28	83	-6	30	?	35
SMILES	CF NFkB block	TRPM1 prom inh	Shn3 inh set2	KKLEB tox	Peg3 prom inh-1	LMP1 NFkB inh	CF NFkB conf	others
Cc1ccccc1C(=O)c1cccn1CC(=O)NCCCN1CCCCC1	3	2	-6	-4	-15	-8	.
NC(=O)C1(Nc2ccc(Br)cc2)CCCC1	2	7	1	3	7	-4	.
COC(=O)c1ccc(COc2ccc(/C=C(\C#N)c3nc4ccccc4[nH]3)cc2OC)o1	-5	10	38	-12	10	-25	.
O=C(C(c1ccccc1)C(O)c1ccccc1)N1CCOCC1 (centres undefined)	-2	2	15	-5	-7	13	.
Cc1cc(C)c(S(=O)(=O)ON2C(=O)c3ccccc3C2=O)cc1C	-2	31	70	2	70*	-18	.	Peg3 prom inh-2=41*
N#CC(C#N)=C1C=CC=CN1/C(=C\c1ccco1)C(=O)c1ccc(Cl)cc1	85*	90*	97*	-50	104*	-30	10	Peg3 prom inh-2=100*
Cc1[nH]nc(C(F)(F)F)c1N=NN1CCOCC1	-24	20	12	2	23	-4	.
COc1ccc(-c2ccc(OC)c([C@H]3[C@H]4C=CC[C@@H](C)[C@@H]4C(=O)N3Cc3ccccc3)c2)cc1OC	35	7	6	-17	6	15	.
O=C(NCCc1ccc(Cl)cc1)c1cccc(S(=O)(=O)N2CCCC2)c1	6	.	?	-3	2	-14	.
CCC(C)Oc1cc(-c2ccnc(Nc3cccc(Cl)c3)n2)ccn1 (centres undefined)	99*	20	-31	-42	100*	-105	105*	Peg3 prom inh-2=92*
COc1ccc(NC(=O)c2cc3c(CO)cnc(C)c3oc2=Nc2cccc(F)c2)c(OC)c1	52*	11	-12	-33	59*	47*	26	Peg3 prom inh-2=17
CCN(CCCc1ccccc1)CCCc1ccccc1	54*	-10	5	32	-10	-16	4
Cc1ccc(/C=C2/Sc3ccccc3N(CC(=O)NCC3CCCO3)C2=O)cc1 (centres undefined)	0	-25	-15	-7	-26	11	.
COc1cc(C(=O)N/N=C/c2coc3ccc(Cl)cc3c2=O)ccc1O	61*	-6	5	-15	0	11	39
O=C(NCc1ccc2c(c1)OCO2)c1nc(S(=O)(=O)Cc2ccccc2F)ncc1Cl	86*	91*	95*	-2	106*	11	42*

Compound activity (PubChem BioAssay)
